# Measurements reported in ChEMBL document CHEMBL2218924, “A broad activity screen in support of a chemogenomic map for kinase signalling research and drug discovery” (Biochem J, 2013).
# How the values were obtained:
# [1] = biological target: T1, Ephrin type-A receptor 3 (Homo sapiens) (UniProt P29320); details: at 10 µM
# T1 sequence (whole entry): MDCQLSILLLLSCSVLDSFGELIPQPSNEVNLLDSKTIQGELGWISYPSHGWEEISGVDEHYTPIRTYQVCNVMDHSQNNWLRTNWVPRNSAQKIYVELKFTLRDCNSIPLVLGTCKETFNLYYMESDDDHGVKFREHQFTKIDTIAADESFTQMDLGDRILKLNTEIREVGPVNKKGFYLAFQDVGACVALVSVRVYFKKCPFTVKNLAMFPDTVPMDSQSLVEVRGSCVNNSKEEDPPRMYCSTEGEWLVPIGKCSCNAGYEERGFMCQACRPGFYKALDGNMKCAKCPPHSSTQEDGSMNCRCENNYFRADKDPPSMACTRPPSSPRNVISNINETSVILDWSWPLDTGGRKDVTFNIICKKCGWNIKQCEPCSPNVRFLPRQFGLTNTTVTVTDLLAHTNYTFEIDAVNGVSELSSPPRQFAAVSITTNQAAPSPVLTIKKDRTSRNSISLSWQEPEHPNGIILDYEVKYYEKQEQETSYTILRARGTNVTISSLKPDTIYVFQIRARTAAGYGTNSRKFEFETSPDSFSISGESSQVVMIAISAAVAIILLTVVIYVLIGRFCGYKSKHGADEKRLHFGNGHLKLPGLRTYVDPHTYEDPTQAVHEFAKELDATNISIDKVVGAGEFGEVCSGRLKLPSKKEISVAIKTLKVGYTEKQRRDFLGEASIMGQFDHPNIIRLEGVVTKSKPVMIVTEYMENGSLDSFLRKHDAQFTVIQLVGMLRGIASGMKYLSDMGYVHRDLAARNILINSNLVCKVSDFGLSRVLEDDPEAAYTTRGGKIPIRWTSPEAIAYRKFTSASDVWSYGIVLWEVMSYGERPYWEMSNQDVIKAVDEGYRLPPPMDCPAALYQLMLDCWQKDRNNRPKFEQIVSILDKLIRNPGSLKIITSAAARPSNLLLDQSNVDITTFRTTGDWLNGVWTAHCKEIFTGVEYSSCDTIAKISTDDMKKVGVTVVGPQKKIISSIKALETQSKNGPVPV
# [2] = biological target: T2, Ephrin type-B receptor 1 (Homo sapiens) (UniProt P54762); details: at 1 µM
# T2 sequence (whole entry): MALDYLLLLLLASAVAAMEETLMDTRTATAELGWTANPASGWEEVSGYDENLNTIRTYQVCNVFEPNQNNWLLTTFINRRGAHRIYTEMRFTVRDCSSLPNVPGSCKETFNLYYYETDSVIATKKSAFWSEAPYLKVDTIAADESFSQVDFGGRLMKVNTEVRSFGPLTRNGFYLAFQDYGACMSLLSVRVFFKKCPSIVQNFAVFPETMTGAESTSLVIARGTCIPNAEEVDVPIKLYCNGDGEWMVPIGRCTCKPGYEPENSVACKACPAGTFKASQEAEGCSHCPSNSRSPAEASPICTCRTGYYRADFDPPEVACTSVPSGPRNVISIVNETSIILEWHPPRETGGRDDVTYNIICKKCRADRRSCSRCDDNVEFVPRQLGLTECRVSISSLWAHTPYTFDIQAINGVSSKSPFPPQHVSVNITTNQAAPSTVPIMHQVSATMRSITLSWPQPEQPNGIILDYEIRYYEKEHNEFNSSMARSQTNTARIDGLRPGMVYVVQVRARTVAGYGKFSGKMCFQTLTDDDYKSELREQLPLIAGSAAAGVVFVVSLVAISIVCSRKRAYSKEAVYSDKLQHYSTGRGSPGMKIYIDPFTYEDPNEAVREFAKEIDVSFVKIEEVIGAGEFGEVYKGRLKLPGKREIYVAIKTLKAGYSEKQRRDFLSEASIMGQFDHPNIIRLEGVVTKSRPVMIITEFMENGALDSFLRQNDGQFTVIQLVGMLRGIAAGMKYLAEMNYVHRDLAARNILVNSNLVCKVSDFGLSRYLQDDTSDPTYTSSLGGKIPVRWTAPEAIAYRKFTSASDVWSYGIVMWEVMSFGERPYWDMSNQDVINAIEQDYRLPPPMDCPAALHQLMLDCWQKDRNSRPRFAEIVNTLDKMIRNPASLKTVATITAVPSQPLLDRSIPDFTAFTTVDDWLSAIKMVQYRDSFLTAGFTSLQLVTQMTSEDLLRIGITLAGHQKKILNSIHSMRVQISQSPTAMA
# [3] = biological target: T2, Ephrin type-B receptor 1 (Homo sapiens); details: at 10 µM
# [4] = biological target: T3, Ephrin type-B receptor 2 (Homo sapiens) (UniProt P29323); details: at 1 µM
# T3 sequence (whole entry): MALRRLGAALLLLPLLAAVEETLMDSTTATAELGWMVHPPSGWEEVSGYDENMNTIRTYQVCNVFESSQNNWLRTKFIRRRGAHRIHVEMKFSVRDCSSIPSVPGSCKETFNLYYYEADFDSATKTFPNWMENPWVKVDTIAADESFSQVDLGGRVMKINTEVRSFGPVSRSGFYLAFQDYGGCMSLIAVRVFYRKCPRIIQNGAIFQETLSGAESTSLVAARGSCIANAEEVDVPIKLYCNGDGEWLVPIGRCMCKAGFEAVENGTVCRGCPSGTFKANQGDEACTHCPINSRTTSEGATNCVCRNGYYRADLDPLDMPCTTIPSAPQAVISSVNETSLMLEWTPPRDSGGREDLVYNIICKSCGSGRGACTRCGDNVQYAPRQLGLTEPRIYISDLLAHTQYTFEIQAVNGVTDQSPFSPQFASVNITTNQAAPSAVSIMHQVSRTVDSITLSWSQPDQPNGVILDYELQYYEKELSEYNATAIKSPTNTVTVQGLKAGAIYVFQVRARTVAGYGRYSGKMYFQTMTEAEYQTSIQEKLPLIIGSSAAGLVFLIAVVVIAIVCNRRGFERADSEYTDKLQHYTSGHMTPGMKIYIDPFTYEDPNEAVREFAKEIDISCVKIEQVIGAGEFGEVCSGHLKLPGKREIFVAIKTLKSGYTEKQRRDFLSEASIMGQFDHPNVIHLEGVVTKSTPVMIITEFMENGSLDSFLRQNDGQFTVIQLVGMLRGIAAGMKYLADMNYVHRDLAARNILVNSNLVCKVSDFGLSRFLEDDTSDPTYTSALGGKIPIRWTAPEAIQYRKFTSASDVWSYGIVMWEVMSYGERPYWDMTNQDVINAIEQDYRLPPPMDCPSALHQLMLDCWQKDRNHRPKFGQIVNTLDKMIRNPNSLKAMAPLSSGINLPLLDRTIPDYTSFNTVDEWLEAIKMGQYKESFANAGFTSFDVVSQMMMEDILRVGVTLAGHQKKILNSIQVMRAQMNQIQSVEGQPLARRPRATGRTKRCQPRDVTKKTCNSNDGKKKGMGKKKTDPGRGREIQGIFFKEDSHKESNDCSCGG
# [5] = biological target: T3, Ephrin type-B receptor 2 (Homo sapiens); details: at 10 µM
# [6] = biological target: T4, Ephrin type-B receptor 3 (Homo sapiens) (UniProt P54753); details: at 1 µM
# T4 sequence (whole entry): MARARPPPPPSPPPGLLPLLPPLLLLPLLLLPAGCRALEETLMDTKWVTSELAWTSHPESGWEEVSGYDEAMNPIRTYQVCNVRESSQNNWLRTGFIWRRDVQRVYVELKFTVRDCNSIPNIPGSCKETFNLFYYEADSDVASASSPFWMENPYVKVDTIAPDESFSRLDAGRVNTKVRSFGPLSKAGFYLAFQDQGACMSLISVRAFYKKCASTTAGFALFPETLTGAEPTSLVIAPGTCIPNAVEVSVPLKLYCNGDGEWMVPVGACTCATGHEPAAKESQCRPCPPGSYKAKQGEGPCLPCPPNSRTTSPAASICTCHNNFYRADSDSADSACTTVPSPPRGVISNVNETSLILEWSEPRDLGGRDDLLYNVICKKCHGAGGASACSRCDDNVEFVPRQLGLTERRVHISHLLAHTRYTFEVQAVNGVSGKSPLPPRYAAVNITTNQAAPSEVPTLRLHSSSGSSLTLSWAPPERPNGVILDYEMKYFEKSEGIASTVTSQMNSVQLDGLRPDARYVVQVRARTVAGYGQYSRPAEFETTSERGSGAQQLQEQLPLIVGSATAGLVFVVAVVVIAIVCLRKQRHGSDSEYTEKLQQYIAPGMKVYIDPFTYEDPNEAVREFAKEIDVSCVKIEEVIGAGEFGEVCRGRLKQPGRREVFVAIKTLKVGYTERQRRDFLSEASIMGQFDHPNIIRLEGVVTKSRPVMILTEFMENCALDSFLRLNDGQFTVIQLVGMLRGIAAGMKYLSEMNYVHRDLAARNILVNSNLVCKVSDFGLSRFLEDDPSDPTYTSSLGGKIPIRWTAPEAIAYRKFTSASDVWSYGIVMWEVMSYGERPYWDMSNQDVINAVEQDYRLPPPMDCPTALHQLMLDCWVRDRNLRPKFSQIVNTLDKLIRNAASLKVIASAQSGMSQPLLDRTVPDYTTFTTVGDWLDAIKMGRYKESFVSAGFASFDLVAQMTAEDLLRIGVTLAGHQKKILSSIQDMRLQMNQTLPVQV
# [7] = biological target: T4, Ephrin type-B receptor 3 (Homo sapiens); details: at 10 µM
# [8] = biological target: T5, Ephrin type-B receptor 4 (Homo sapiens) (UniProt P54760); details: at 1 µM
# T5 sequence (whole entry): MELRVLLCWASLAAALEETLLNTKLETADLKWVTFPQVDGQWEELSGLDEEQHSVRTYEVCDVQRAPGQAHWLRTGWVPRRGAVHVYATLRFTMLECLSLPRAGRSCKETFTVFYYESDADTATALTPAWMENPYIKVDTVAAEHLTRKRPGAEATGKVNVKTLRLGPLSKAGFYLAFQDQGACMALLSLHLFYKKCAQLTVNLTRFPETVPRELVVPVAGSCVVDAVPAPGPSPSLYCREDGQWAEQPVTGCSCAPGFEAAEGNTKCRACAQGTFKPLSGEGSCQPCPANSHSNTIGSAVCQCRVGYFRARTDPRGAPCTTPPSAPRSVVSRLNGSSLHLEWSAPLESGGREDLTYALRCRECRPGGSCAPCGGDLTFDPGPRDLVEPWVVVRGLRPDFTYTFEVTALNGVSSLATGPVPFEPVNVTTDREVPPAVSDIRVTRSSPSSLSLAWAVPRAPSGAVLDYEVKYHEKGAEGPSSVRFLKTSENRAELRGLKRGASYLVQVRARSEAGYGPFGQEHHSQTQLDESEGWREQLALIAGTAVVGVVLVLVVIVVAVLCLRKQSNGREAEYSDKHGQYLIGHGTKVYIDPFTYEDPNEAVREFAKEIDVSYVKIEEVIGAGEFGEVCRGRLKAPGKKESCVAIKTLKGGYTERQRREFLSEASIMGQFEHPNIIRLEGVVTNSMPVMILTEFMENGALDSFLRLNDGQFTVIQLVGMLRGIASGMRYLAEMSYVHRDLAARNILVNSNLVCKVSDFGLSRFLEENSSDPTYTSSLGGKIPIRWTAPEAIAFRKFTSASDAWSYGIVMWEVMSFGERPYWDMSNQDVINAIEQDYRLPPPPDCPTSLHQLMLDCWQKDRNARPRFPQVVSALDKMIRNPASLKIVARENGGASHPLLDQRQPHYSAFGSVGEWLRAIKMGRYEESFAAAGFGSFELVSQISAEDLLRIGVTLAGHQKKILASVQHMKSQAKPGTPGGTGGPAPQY
# [9] = biological target: T5, Ephrin type-B receptor 4 (Homo sapiens); details: at 10 µM
# [10] = biological target: Receptor tyrosine-protein kinase erbB-4 (Homo sapiens) (UniProt Q15303); details: at 1 µM
# [11] = biological target: Receptor tyrosine-protein kinase erbB-4 (Homo sapiens) (UniProt Q15303); details: at 10 µM
# [12] = biological target: Ephrin type-A receptor 5 (Homo sapiens) (UniProt P54756); details: at 1 µM
# [13] = biological target: Ephrin type-A receptor 5 (Homo sapiens) (UniProt P54756); details: at 10 µM
# [14] = biological target: Ephrin type-A receptor 7 (Homo sapiens) (UniProt Q15375); details: at 1 µM
# [15] = biological target: Ephrin type-A receptor 4 (Homo sapiens) (UniProt P54764); details: at 1 µM
# [16] = biological target: Ephrin type-A receptor 4 (Homo sapiens) (UniProt P54764); details: at 10 µM
# [17] = biological target: Ephrin type-A receptor 7 (Homo sapiens) (UniProt Q15375); details: at 10 µM
# [18] = biological target: Focal adhesion kinase 1 (Homo sapiens) (UniProt Q05397); details: at 1 µM
# Chain of Ephrin type-A receptor 5 (Homo sapiens) (P54756 whole entry): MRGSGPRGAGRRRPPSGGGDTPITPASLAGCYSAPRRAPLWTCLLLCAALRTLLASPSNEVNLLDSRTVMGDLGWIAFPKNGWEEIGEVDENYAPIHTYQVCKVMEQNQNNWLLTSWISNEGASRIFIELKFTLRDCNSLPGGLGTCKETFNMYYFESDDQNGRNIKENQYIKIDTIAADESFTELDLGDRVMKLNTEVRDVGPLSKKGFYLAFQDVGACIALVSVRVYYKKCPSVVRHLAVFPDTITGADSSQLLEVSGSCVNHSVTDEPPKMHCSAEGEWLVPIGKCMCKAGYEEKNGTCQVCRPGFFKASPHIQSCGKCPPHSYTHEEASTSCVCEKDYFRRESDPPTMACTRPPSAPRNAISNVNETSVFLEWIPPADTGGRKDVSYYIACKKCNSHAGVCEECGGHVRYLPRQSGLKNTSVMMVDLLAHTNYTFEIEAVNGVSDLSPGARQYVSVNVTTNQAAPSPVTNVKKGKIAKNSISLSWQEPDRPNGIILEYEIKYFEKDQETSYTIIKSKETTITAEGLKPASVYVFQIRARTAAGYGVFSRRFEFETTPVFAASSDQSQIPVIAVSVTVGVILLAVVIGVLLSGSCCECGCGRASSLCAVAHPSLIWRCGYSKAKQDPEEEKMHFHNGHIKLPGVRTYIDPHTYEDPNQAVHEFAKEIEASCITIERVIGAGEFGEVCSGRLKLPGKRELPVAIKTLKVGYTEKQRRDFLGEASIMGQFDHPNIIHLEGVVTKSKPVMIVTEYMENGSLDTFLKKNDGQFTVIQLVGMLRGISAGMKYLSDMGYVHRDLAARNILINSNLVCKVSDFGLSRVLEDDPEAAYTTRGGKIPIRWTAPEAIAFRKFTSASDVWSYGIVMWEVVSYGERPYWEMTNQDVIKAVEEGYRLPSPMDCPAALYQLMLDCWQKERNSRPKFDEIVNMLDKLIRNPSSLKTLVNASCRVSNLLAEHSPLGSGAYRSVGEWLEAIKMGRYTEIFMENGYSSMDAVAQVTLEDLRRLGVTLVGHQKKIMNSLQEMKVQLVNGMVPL
# Chain of Receptor tyrosine-protein kinase erbB-4 (Homo sapiens) (Q15303 whole entry): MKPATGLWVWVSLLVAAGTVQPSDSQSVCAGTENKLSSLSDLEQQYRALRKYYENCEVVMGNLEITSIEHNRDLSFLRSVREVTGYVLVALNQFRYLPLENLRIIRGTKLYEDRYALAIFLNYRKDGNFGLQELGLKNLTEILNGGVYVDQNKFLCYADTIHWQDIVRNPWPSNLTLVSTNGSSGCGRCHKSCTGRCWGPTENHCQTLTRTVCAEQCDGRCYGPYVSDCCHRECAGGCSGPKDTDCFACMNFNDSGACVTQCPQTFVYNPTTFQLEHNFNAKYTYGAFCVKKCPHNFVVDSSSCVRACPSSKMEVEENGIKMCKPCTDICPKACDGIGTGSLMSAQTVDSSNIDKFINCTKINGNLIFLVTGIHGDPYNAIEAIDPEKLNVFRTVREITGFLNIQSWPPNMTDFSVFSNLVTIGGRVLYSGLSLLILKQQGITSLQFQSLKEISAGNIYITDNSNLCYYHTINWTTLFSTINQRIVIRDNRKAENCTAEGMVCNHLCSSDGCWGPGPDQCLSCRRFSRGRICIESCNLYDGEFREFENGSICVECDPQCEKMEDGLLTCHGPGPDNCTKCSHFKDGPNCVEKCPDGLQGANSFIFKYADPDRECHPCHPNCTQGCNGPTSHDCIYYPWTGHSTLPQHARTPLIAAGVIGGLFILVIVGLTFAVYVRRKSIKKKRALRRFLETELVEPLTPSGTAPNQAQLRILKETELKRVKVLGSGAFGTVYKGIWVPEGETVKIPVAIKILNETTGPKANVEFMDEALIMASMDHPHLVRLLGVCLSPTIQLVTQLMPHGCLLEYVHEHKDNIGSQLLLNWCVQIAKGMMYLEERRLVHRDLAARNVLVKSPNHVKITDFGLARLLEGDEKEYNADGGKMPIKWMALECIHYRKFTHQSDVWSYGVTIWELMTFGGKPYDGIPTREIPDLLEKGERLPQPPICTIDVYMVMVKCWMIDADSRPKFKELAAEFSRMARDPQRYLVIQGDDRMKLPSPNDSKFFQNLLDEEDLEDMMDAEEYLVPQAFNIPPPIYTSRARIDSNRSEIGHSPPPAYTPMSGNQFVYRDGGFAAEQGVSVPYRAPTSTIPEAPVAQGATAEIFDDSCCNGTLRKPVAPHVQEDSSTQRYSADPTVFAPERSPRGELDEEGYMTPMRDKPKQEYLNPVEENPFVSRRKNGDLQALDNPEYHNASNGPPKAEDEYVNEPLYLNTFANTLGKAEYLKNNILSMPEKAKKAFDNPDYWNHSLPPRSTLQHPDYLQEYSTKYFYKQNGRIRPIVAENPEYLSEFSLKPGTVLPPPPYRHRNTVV
# Chain of Ephrin type-A receptor 4 (Homo sapiens) (P54764 whole entry): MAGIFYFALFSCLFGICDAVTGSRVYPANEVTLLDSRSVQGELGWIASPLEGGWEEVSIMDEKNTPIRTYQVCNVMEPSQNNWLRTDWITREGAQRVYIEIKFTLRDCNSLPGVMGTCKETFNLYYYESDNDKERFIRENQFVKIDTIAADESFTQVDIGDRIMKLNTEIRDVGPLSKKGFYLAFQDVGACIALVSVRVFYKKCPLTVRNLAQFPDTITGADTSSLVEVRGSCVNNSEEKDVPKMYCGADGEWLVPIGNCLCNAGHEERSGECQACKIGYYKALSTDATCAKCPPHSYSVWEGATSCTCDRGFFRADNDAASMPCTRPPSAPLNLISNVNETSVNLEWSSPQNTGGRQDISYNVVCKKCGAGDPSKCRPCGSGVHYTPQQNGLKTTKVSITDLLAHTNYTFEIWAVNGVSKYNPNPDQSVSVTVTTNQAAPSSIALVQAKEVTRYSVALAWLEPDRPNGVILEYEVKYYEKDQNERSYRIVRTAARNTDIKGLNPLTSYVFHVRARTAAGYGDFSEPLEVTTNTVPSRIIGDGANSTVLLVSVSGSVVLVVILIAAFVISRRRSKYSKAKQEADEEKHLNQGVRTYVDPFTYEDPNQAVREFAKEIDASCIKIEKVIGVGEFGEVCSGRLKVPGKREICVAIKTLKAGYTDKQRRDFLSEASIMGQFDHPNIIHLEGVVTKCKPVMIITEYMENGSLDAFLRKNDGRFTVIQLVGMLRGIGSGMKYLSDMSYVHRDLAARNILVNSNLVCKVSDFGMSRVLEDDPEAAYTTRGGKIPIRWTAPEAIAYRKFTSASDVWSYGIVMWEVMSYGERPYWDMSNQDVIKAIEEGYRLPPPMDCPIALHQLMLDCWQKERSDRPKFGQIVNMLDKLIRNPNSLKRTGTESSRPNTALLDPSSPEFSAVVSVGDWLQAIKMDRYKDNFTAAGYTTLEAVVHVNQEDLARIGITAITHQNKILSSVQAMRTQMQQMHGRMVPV
# Chain of Ephrin type-A receptor 7 (Homo sapiens) (Q15375 28-998 limits assumed): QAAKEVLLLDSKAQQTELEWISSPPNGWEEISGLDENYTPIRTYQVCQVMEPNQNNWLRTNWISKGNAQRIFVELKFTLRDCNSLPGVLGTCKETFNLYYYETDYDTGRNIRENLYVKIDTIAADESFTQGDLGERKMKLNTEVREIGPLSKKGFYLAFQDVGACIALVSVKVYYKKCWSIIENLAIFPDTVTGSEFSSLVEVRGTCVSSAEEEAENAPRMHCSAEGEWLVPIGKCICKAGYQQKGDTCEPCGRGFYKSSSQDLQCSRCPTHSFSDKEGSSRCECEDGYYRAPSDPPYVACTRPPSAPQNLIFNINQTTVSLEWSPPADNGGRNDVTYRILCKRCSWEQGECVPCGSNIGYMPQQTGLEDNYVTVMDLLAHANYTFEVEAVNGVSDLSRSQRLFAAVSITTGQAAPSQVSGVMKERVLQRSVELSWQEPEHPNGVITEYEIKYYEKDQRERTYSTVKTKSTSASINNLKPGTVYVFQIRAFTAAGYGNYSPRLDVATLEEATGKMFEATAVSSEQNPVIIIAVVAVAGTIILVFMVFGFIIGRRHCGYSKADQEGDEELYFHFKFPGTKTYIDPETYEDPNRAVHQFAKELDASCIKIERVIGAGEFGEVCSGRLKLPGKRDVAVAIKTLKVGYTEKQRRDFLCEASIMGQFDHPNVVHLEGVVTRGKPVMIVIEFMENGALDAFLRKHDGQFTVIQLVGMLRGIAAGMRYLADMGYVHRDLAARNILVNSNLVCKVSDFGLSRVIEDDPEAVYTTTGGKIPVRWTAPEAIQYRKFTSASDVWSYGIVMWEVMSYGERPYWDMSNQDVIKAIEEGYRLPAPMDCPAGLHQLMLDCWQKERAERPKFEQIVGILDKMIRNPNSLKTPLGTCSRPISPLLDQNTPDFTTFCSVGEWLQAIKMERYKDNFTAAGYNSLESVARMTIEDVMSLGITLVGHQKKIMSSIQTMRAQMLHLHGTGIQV
compound,measurement,setting,value
NC(=O)c1ccc(-c2nc(-c3ccc4c(c3)OCCO4)c(-c3ccccn3)[nH]2)cc1,residual activity,[1],94%
same,residual activity,[2],93%
same,residual activity,[3],85%
same,residual activity,[4],96%
same,residual activity,[5],24%
same,residual activity,[6],117% (inactive)
same,residual activity,[7],98%
same,residual activity,[8],85%
same,residual activity,[9],41%
same,residual activity,[10],89%
same,residual activity,[11],59%
O=C1Nc2ccccc2/C1=C\c1c(Cl)[nH]c2ccccc12,residual activity,[12],118%
same,residual activity,[8],117%
same,residual activity,[9],134%
O=c1c(-c2ccc(F)cc2)c(-c2ccncc2)[nH]n1-c1ccc(Cl)cc1,residual activity,[12],119%
same,residual activity,[13],82%
same,residual activity,[14],100%
same,residual activity,[2],128%
same,residual activity,[4],121%
same,residual activity,[11],34%
O=C1Cc2c([nH]c3ccc([N+](=O)[O-])cc23)-c2ccccc2N1,residual activity,[15],105%
same,residual activity,[16],105%
same,residual activity,[3],81%
same,residual activity,[4],106%
same,residual activity,[5],107%
same,residual activity,[6],124% (inactive)
same,residual activity,[7],113%
O=S(=O)(NCCNC/C=C/c1ccc(Br)cc1)c1cccc2cnccc12,residual activity,[12],117%
same,residual activity,[11],74%
Cc1cc(C)c(/C=C2\C(=O)Nc3ccccc32)[nH]1,residual activity,[1],80%
same,residual activity,[17],52%
same,residual activity,[18],52%
